In PubChem BioAssay (NCI):
The panel holds about 83,000 compounds, 20% with a hit somewhere; the sample as a whole holds those more often.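 Treatment: one concentration, 48 hours, 96-well format. Scoring: percent growth, with anything below 10 considered active.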 Active and inactive are the calls of the source.

Legend:
Assay in all cases: NCI-60 one-dose screen, 48 h (100 = growth as untreated, 0 = no growth, -100 = all killed)
Conditions in all cases: 10 µM unless noted
[1] = system: NCI-H23 lung
[2] = system: NCI-H226 lung
[3] = system: NCI-H322M lung
[4] = system: HOP-62 NSCLC
[5] = system: NCI-H460 lung
[6] = system: HOP-92 NSCLC
[7] = system: NCI-H522 lung
[8] = system: A549/ATCC NSCLC
[9] = system: 786-0 renal
[10] = system: COLO 205 colon
[11] = system: DU-145 prostate
[12] = system: K-562 leukemia
[13] = system: MALME-3M melanoma
[14] = system: MDA-MB-231 breast
[15] = system: RXF 393 renal
[16] = system: SF-268 CNS
[17] = system: SF-295 CNS
[18] = system: SF-539 CNS
[19] = system: UACC-257 melanoma
[20] = system: M14 melanoma

Measured: growth

O=C(NNC(=O)N1c2ccccc2C=Cc2ccccc21)c1ccccc1
inactive: [1] 101% | [2] 113% | [3] 107% | [4] 114% | [5] 106% | [6] 103% | [7] 94% | [8] 103% | [9] 103% | [10] 112% | [11] 107% | [12] 101% | [13] 117% | [14] 111% | [15] 106% | [16] 98.4% | [17] 95.7% | [18] 102% | [19] 108%

N/C(=N\C(N)=N\c1nc2ccccc2s1)c1cccc(Br)c1
active: [4] -0.459% | [8] -40.6%
inactive: [1] 77% | [2] 71.6% | [3] 81% | [5] 76.4% | [6] 96.7% | [7] 80% | [9] 98.4% | [10] 115% | [11] 99.1% | [12] 73.6% | [13] 101% | [14] 73.4% | [15] 95.5% | [16] 101% | [17] 76% | [18] 98.6% | [19] 103% | [20] 82%

COc1ccc(-c2cn(-c3cccc(C(=O)/C=C/c4cc(OC)c(OC)c(OC)c4)c3)c(=O)[nH]2)cc1OC
inactive: [1] 93.9% | [2] 87.9% | [3] 95.5% | [4] 93% | [5] 91% | [6] 61.2% | [7] 74.4% | [8] 89.5% | [9] 80.2% | [10] 90.9% | [11] 98.6% | [12] 50.7% | [13] 86% | [14] 72.1% | [15] 65.8% | [16] 65.8% | [17] 96.5% | [18] 76.5% | [19] 80.1% | [20] 80.1%

COc1ccc(C2NN=C3c4ccccc4CCC32)cc1 (centres undefined)
inactive: [1] 67.7% | [2] 73.5% | [3] 104% | [4] 67.3% | [5] 56.3% | [6] 67.5% | [7] 47.2% | [8] 68.1% | [9] 91.3% | [10] 78.4% | [11] 98.8% | [12] 10.2% | [13] 25.4% | [14] 58.5% | [15] 47% | [16] 69.3% | [17] 40.2% | [18] 58% | [19] 60.1%

O=c1[nH]c(NCc2ccccc2)nc2nc(Nc3ccc(NC(=S)Nc4ccccc4)cc3)nc(-c3ccc(O)cc3O)c12
inactive: [1] 99.4% | [2] 89.6% | [3] 140% | [4] 105% | [5] 109% | [6] 89.5% | [7] 54.2% | [8] 41.6% | [9] 104% | [10] 110% | [11] 116% | [12] 63.3% | [13] 103% | [14] 90.2% | [15] 81.4% | [16] 96% | [17] 147% | [18] 108% | [19] 39.7%

CC(=O)c1cc2c(N)c(C(=O)Nc3cccc4c3OCCO4)sc2nc1C
inactive: [1] 96% | [2] 88.9% | [3] 100% | [4] 80.7% | [5] 82.1% | [6] 99.2% | [7] 67.7% | [8] 71.4% | [9] 97.9% | [10] 86.6% | [11] 104% | [12] 74.7% | [13] 101% | [14] 100% | [15] 99.2% | [16] 96.3% | [17] 92.8% | [18] 100% | [19] 99.5%

COc1cc(/C=C/C(=O)c2c(C)nc3ccccc3c2C)ccc1OCCCCOc1cc2c(cc1OC)C(=O)N1CCC[C@H]1C=N2
active: [1] -34.9% | [2] -80.9% | [3] -62.7% | [4] -49% | [5] -93.3% | [6] -49.1% | [7] -32.2% | [8] -52.6% | [9] -88.1% | [10] -100% | [11] -100% | [12] -55.5% | [13] -81.3% | [14] -65.9% | [15] -92.6% | [16] -35.6% | [17] -48.9% | [18] -90.6% | [19] -88%

O=c1[nH]c(Nc2ccc(S(=O)(=O)O)cc2)nc2nc(Nc3ccc(NC(=S)Nc4ccccc4)cc3)nc(-c3ccc(O)cc3O)c12
inactive: [1] 102% | [2] 88.6% | [3] 125% | [4] 109% | [5] 105% | [6] 102% | [7] 91.9% | [8] 110% | [9] 104% | [10] 119% | [11] 133% | [12] 101% | [13] 98.8% | [14] 90.5% | [15] 115% | [16] 104% | [17] 121% | [18] 189% | [19] 139%
